The source of these data is ChEMBL document CHEMBL1201862, “PubChem BioAssay data set” (2004).

Screen size: about 270,000 compounds; about 5,800 (2.1%) were called active. Inconclusive results (about 16%) are left out. The rule behind the calls is not given here. The entries come from a sample that favours actives as a whole.

Sequence of Microtubule-associated protein tau (Homo sapiens) (P10636 whole entry): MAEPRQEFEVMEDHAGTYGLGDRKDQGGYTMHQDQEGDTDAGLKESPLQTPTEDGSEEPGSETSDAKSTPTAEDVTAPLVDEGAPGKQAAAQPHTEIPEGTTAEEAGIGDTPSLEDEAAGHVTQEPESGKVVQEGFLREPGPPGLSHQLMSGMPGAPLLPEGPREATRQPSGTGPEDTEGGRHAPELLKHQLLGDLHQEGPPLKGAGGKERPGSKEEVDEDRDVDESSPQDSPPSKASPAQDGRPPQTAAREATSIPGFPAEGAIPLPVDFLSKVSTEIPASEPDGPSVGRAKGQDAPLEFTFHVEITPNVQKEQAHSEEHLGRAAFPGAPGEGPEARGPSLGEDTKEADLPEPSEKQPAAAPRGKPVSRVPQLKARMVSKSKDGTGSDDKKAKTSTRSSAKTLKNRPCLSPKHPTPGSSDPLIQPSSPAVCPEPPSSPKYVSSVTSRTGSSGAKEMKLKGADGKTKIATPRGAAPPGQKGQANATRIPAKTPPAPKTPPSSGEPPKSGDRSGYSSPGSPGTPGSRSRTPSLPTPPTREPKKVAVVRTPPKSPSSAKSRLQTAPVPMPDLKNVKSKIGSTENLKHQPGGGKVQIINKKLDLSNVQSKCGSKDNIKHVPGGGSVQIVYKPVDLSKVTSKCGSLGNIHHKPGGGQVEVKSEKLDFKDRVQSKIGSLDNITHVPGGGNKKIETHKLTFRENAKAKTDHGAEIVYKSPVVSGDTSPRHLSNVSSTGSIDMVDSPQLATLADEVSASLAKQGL

This assay concerns the target Microtubule-associated protein tau (Homo sapiens) (UniProt P10636). Briefly: qHTS for Inhibitors of Tau Fibril Formation, Thioflavin T Binding. [Related pubchem assays: 596 ].
`Cl[Te]1(Cl)OCCO1`: the Potency was 5.62 µM (active).
